The record followed here is PubChem BioAssay (NCI).

The panel holds about 79,000 compounds, 15% with a hit somewhere; the sample as a whole holds those more often. Unmarked numbers belong to inactive results. Active and inactive are the calls of the source. Rule as the data show it: active = growth inhibition above about 70%; inactive = the rest.

This assay can be described thus: NCI Yeast Anticancer Drug Screen. Data for the bub3 strain (AID 167). The note with it: S. cerevisiae bub3 mutant strain, at 50.0 µM, stronger effect = higher value. In a few lines: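 Screening used yeast with an engineered genetic alteration affecting cell cycle control. Compound-exposed cultures were compared with vehicle cultures, and reduced growth was taken as inhibition.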
Regarding `CCC1(c2ccc(N3C(=O)c4ccccc4C3=O)cc2)CCC(=O)NC1=O` (stereo unspecified), the growth inhibition is -8.6%.
Next, `CN(C)c1c([N+](=O)[O-])cc(N2C(=O)C=CC2=O)cc1[N+](=O)[O-]`: 92.3% (active); `CCOC1(OCC)Oc2c(Cl)c(Cl)c(Cl)c(Cl)c2OC1(OCC)OCC`: 98% (active).
Next, `CC(=O)NC1=C(Oc2ccccc2)C(=O)c2ccccc2C1=O`: 94.5% (active); `CC1SC(=S)N(c2ccc(Cl)cc2)C1=O` (stereo unspecified): 85.5% (active); `CC(NNC(=S)N1CC2CCC(CC2)C1)c1cc2ccccc2cn1` (stereo unspecified): 98.2% (active).
The result for `CCCCCCCCCCCCCC(=O)N1CCOCC1` reads 99.6% (active); that for `COC(O)C(=O)c1c2c(cc3c1CC1(Cc4cc5c(cc4C1)CCC5)C3)CCC2` (stereo unspecified), 88.5% (active).
As for `CCC(=O)OCC(=O)c1ccc(-c2ccccc2)cc1`, the growth inhibition is 57.1%.
The result for `CN(Cc1cnc2nc(N)nc(N)c2n1)c1ccc(C(=O)NC(CCC(=O)O)C(=O)O)cc1` (stereo unspecified) reads -9.7%.
For the compound `COc1ccc(C(=O)Nc2ccc(O)c(=O)cc2)cc1`, the growth inhibition was 87.4% (active).
The result for `c1cc[c]([Sn]([NH]c2ncnc3[nH]cnc23)([NH]c2ncnc3[nH]cnc23)[c]2ccccc2)cc1` reads 57.4%; that for `CCCCCCCCCCCC1C(C#N)C(=O)NC(=O)C1C#N` (stereo unspecified), -27.9%; that for `c1ccc(CSc2nnc3c4ccccc4c4ccccc4c3n2)cc1`, -9.25%.
The result for `Cc1ccc(-n2cc(-c3ccc(Cl)cc3)c3c(N)ncnc32)cc1` reads 92% (active); that for `C[C@]12CCC3[C@@H](CC[C@@H]4c5nonc5CC[C@]34C)C1CCC(=O)N2` (stereo partly specified), 31.9%.
